Results filed as inconclusive are left out. A number with no mark means an inactive call. The source made the active and inactive calls. Unless noted, calls come from the whole dose curve.
Tested on: not listed separately
Experiment: qHTS assay to identify small molecule antagonists of the sonic hedgehog signaling (Shh) pathway (AID 1259369); note: nearly all actives have a fitted effect of over 45% in size
Settings: NIH/3T3 Gli1-Luc reporter, Shh antagonist, luminescence 24 h; series mostly up to 92.4 µM; activity change, negative = inhibition: at the top concentration
In short: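 NIH/3T3-derived Gli1-Luc reporter cells plated 4 h, dosed with compound, then stimulated with conditioned medium for 24 h at 37 C. Firefly luciferase luminescence read after 30 min with detection reagent at room temperature.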
% is set by controls: 0 for no effect and ±100 for the full control effect; potency is the fitted concentration of half-maximal effect.

| SMILES | Potency | activity change, negative = inhibition |
| --- | --- | --- |
| CCC[CH2][Sn]([CH2]CCC)([CH2]CCC)[O][Sn]([CH2]CCC)([CH2]CCC)[CH2]CCC | 0.212 µM (active) | – |
| CSSC | 15.5 µM (active) | – |
| OCC(Br)CBr (stereo not drawn) | – | 80.2% |
| O=Cc1ccccc1 | – | 0% |
| O=[N+]([O-])c1ccc(Cl)c(Cl)c1Cl | – | 5.4% |
| CCC1COC(Cn2cncn2)(c2ccc(Cl)cc2Cl)O1 (stereo not drawn) | 54.5 µM (active) | – |
| C#CC1(O)CCCCC1 | – | 30.2% |
| COC(=O)/C=C(\C)OP(=O)(OC)OC | – | -0.529% |
| CCC[CH2][Sn]([CH2]CCC)([O]C(C)=O)[O]C(C)=O | 2.19 µM (active) | – |
| Clc1ccc(C2(Cn3cncn3)OCCO2)c(Cl)c1 | – | -16.7% |
| [O]=[Cr][O][Cr]=[O] | – | 18.5% |
| Nc1cc(Cl)ccc1Cl | – | 0.72% |
| CCOP(=O)(OCC)Oc1cc(C)nc(C(C)C)n1 | – | 10.7% |
| CC(C)[C@@H](Nc1ccc(C(F)(F)F)cc1Cl)C(=O)OC(C#N)c1cccc(Oc2ccccc2)c1 (stereo partly drawn) | – | 12% |
| Clc1ccc(C(Cl)(Cl)Cl)cc1Cl | – | -8.21% |
| CC1CN1 (stereo not drawn) | – | -6.42% |
| CC(C)c1c(CN(C)C(C)Cc2ccccc2)n(C)n(-c2ccccc2)c1=O (stereo not drawn) | – | -6.07% [at 42.5 µM] |
| CNC(=O)Oc1cc(C)cc(C(C)C)c1 | – | -17.5% |
| CCCCCCC[CH2][Sn]([Cl])([Cl])[CH2]CCCCCCC | – | 10.9% |
| CSC1=N[C@@](C)(c2ccccc2)C(=O)N1Nc1ccccc1 | 2.43 µM (active) | – |

| SMILES | Potency | activity change, negative = inhibition |
| --- | --- | --- |
| C[C@]12CC[C@H]3[C@@H](CCC4=CC(=O)CC[C@@H]43)[C@@H]1CC[C@@H]2OC(=O)CCc1ccco1 | – | -6.62% [at 42.5 µM] |
| N#Cc1ccc(N(CC(N)=O)CC(F)(F)F)cc1C(F)(F)F | – | -18.7% |
| O=C(N[C@@H]1N=C(c2ccccc2F)c2cccc3c2N(CC3)C1=O)c1cc2ccccc2[nH]1 | – | 12.7% [at 42.5 µM] |
| BrCC(Br)(Br)Br | – | 15% |
| O=[N+]([O-])c1ccc(CCl)cc1 | – | -4.41% |
| C=CCOC(=O)c1ccccc1N | – | -9.53% |
| CC(C)C(Nc1ccc(C(F)(F)F)cc1Cl)C(=O)OC(C#N)c1cccc(Oc2ccccc2)c1 (stereo not drawn) | 43.6 µM (active) | – |
| COC(=O)c1ccccc1S(=O)(=O)NC(=O)Nc1nc(C)nc(OC)n1 | – | 5.2% |
| Cc1ccc([N+](=O)[O-])[c]2c1[O][Hg]2 | 0.266 µM (active) | – |
| Cc1ccn2nc(S(=O)(=O)Nc3c(F)cccc3F)nc2n1 | – | 14% |
| S=C=NCCc1ccccc1 | – | -14.3% |
| c1ccc2nc(N3CCNCC3)ccc2c1 | – | 5.19% [at 42.5 µM] |
| Oc1cc(Cl)c(Cl)c(Cl)c1Cl | 26.7 µM (active) | – |
| CCC(C)Br (stereo not drawn) | – | -5.29% |
| C#CCC1=C(C)C(OC(=O)C2C(C=C(C)C)C2(C)C)CC1=O (stereo not drawn) | – | -14.6% |
| COCCC#N | – | 18.5% |
| CCC[CH2][Sn]([CH2]CCC)([CH2]CCC)[CH2]CCC | 13.7 µM (active) | – |
| COP(=O)(OC)Oc1ccc([N+](=O)[O-])cc1 | – | -5.53% |
| Cc1cnc2c(C(=O)O)c(Cl)ccc2c1 | – | 13.1% |

Molecular target: Estrogen receptor beta (Homo sapiens) (UniProt Q92731)
Sequence (Q92731 whole entry, looked up): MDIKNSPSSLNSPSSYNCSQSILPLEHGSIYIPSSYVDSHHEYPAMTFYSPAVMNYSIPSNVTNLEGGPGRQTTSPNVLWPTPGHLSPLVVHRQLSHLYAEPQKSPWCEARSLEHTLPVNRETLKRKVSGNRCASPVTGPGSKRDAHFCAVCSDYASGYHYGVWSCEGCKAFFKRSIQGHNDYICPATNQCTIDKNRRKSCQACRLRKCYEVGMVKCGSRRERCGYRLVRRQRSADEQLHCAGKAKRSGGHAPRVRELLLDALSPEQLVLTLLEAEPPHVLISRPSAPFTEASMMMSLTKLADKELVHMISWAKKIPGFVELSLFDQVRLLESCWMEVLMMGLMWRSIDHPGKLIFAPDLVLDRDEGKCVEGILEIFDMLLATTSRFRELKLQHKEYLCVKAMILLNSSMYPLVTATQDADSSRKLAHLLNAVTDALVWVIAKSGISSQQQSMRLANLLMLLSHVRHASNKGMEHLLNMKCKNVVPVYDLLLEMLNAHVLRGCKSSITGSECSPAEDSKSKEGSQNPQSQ
Experiment: qHTS assay to identify small molecule agonists of the estrogen receptor beta (ER-beta) signaling pathway (AID 1259377; active = well fitted activation curve with a large enough effect in the signal ratio in the repeat runs, not every such curve was filed as active; the % refers to the signal ratio)
Settings: ER-beta-UAS-bla HEK293T, beta-lactamase FRET ratio, 16 h; series mostly up to 92.4 µM; activation: at the top concentration
In short: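 Agonist mode cell assay in GripTite HEK293T cells expressing an ER-beta fusion that drives beta-lactamase from an Upstream Activator Sequence; 16 hr compound exposure at 37C, then 2 h LiveBLAzer B/G FRET substrate at room temperature, fluorescence read-out.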

| SMILES | activation | Potency |
| --- | --- | --- |
| CCC[CH2][Sn]([CH2]CCC)([CH2]CCC)[O][Sn]([CH2]CCC)([CH2]CCC)[CH2]CCC | -9.06% [at 8.39 µM] | – |
| CSSC | 1.3% | – |
| OCC(Br)CBr (stereo not drawn) | -0.357% | – |
| O=Cc1ccccc1 | -2.82% | – |
| O=[N+]([O-])c1ccc(Cl)c(Cl)c1Cl | -0.901% | – |
| CCC1COC(Cn2cncn2)(c2ccc(Cl)cc2Cl)O1 (stereo not drawn) | -3.62% | – |
| C#CC1(O)CCCCC1 | 3% | – |
| COC(=O)/C=C(\C)OP(=O)(OC)OC | 0.3% | – |
| CCC[CH2][Sn]([CH2]CCC)([O]C(C)=O)[O]C(C)=O | -11.3% | – |
| Clc1ccc(C2(Cn3cncn3)OCCO2)c(Cl)c1 | 0.831% | – |
| [O]=[Cr][O][Cr]=[O] | -1.95% | – |
| Nc1cc(Cl)ccc1Cl | 0.832% | – |
| CCOP(=O)(OCC)Oc1cc(C)nc(C(C)C)n1 | 4.13% | – |
| CC(C)[C@@H](Nc1ccc(C(F)(F)F)cc1Cl)C(=O)OC(C#N)c1cccc(Oc2ccccc2)c1 (stereo partly drawn) | 0.141% | – |
| Clc1ccc(C(Cl)(Cl)Cl)cc1Cl | -2.06% | – |
| CC1CN1 (stereo not drawn) | 2.54% | – |
| CC(C)c1c(CN(C)C(C)Cc2ccccc2)n(C)n(-c2ccccc2)c1=O (stereo not drawn) | -3.85% [at 42.5 µM] | – |
| CNC(=O)Oc1cc(C)cc(C(C)C)c1 | 0.67% | – |
| CCCCCCC[CH2][Sn]([Cl])([Cl])[CH2]CCCCCCC | -7.06% | – |
| CSC1=N[C@@](C)(c2ccccc2)C(=O)N1Nc1ccccc1 | -3.37% | – |

| SMILES | activation | Potency |
| --- | --- | --- |
| C[C@]12CC[C@H]3[C@@H](CCC4=CC(=O)CC[C@@H]43)[C@@H]1CC[C@@H]2OC(=O)CCc1ccco1 | – | 2.66 µM (active) |
| N#Cc1ccc(N(CC(N)=O)CC(F)(F)F)cc1C(F)(F)F | 0.356% | – |
| O=C(N[C@@H]1N=C(c2ccccc2F)c2cccc3c2N(CC3)C1=O)c1cc2ccccc2[nH]1 | 8.32% [at 42.5 µM] | – |
| BrCC(Br)(Br)Br | -0.252% | – |
| O=[N+]([O-])c1ccc(CCl)cc1 | -0.624% | – |
| C=CCOC(=O)c1ccccc1N | -0.401% | – |
| CC(C)C(Nc1ccc(C(F)(F)F)cc1Cl)C(=O)OC(C#N)c1cccc(Oc2ccccc2)c1 (stereo not drawn) | -0.248% | – |
| COC(=O)c1ccccc1S(=O)(=O)NC(=O)Nc1nc(C)nc(OC)n1 | 5.06% | – |
| Cc1ccc([N+](=O)[O-])[c]2c1[O][Hg]2 | -0.158% [at 42.5 µM] | – |
| Cc1ccn2nc(S(=O)(=O)Nc3c(F)cccc3F)nc2n1 | 3.25% | – |
| S=C=NCCc1ccccc1 | -5.27% | – |
| c1ccc2nc(N3CCNCC3)ccc2c1 | -0.0501% [at 42.5 µM] | – |
| Oc1cc(Cl)c(Cl)c(Cl)c1Cl | -7.1% | – |
| CCC(C)Br (stereo not drawn) | -2.8% | – |
| C#CCC1=C(C)C(OC(=O)C2C(C=C(C)C)C2(C)C)CC1=O (stereo not drawn) | -3.83% | – |
| COCCC#N | 6.75% | – |
| CCC[CH2][Sn]([CH2]CCC)([CH2]CCC)[CH2]CCC | -6.66% | – |
| COP(=O)(OC)Oc1ccc([N+](=O)[O-])cc1 | 1.25% | – |
| Cc1cnc2c(C(=O)O)c(Cl)ccc2c1 | 0.118% | – |

Reference: PubChem BioAssay (Tox21)
